The source made the active and inactive calls. Rule for the calls: active = hit-call score of the fitted dose curve at least 0.9, where 1 is the maximum; inactive = score below 0.9.
Assay: APR_HepG2_P-H2AX_24hr: Apredica 24-hour HepG2 Assay for H2AX Phosphorylation (AID 2282920)
Details: high-content imaging, actives raise or lower the signal
Description: APR_HepG2_24hr is a cell-based, multiplexed-readout assay that uses HepG2, a human liver cell line, with measurements taken at 24 hours after chemical dosing in a 384-well plate.APR_HepG2_P-H2AX_24hr is one of 10 assay component(s) measured or calculated from the APR_HepG2_24hr assay. It is designed to make measurements of dna content, a form of viability reporter, as detected with fluorescence intensity signals by HCS Fluorescent Imaging technology.Data from the assay component APR_HepG2_P-H2AX_24hr was analyzed into 1 assay endpoint. This assay endpoint, APR_HepG2_P-H2AX_24hr, was analyzed with bidirectional fitting relative to DMSO as the negative control and baseline of activity. Using a type of viability reporter, measures of protein for gain or loss-of-signal activity can be used to understand the signaling at the pathway-level as they relate to the gene . Furthermore, this assay endpoint can be referred to as a primary readout, because this assay has produced multiple assay endpoints where this one serves a signaling function. To generalize the intended target to other relatable targets, this assay endpoint is annotated to the dna binding intended target family, where the subfamily is cellular response to DNA damage stimulus.
Cells were treated with dimethyl sulfoxide (DMSO) as a solvent control at a final concentration of 0.5% v/v or with compounds in DMSO with a resulting final DMSO concentration of 0.5% v/v. Compound treatment was done at concentrations of 0.39, 0.78, 1.56, 3.12, 6.24, 12.5, 25, 50, 100, and 200 uM in duplicate on each plate. Cells were treated with compounds for 1, 24, or 72 hr. Carbonyl […] m-chloro-phenylhydrazone (CCCP) and taxol were used as positive controls for mitochondrial function and cytoskeletal stability, respectively; DMSO served as the negative control for this experiment. Cells were fixed by the direct addition of 50 uL formaldehyde in Hank's Balanced Salt Solution (HBSS) to a final concentration of 3.7%. After incubation in the fixation medium for 30 min at room temperature (293-298 K), cells were rinsed twice with HBSS and treated with cell permeabilization buffer (16 uL of 0.5% Triton X-100) for 10 min at room temperature (293-298 K) before labeling. For mitochondrial membrane potential and mitochondrial measurements, pre-fixed cells were incubated with 50 uL of MitoTracker Red CMXRos (Invitrogen) at a concentration of 250 nM for 30 min before fixation. In the remaining cases, post-fixed cells were labeled by incubation with a multiplexed mixture of primary antibodies in HBSS for 60 min at room temperature (293-298 K) to detect immunoreactivity of c-Jun (1:500), phospho-histone H3 (1:100), phospho-histone H2A.x (1:200), p53 (1:400), alpha-tubulin (1:200) and Hoechst 33342 (2 ug/mL). Cells were labeled for multiplexed imaging on two separate plates: a) Hoechst 33342, MitoTracker Red, phospho-histone H3, and alpha-tubulin, and b) Hoechst 33342, phospho-histone H2A.x, and c-Jun. A final rinse with HBSS (50 uL) was performed before analysis. The primary and secondary antibodies for the proteins were phospho-histone H3 (rabbit anti-phospho-histone H3 and FITC-donkey anti-rabbit IgG), phospho-histone H2A.x (mouse anti-phospho-histone H2A.x and FITC-donkey anti-mouse IgG), c-Jun (rabbit anti-phospho-c-Jun and Cy3-donkey anti-rabbit IgG), p53 (sheep anti-p53 and Cy5-donkey anti-sheep IgG), alpha-tubulin (mouse anti-alpha-tubulin and Cy5-donkey anti-mouse IgG). These antibodies are available as the CellCiphr HepG2 assay kit (Millipore).Digital images of each well were captured using a Cellomics ArrayScan VTI (Thermo Scientific Cellomics) (0.8 NA objective, 0.63x optical coupler, and XF-93 filter set) at 20x magnification. The images were acquired using the autofocus feature of the ArrayScan instrument, which entails the following steps. First, the camera focuses on channel 1 (Hoechst 33342), where nuclei are identified. Second, a Z offset of 1 um is used for capturing mitochondria (MitoTracker Red). […]

Structure (SMILES) | outcome | AC50
CCCCCCCCCCCCc1ccccc1 | inactive | 
O=C1CCC(N2C(=O)c3ccccc3C2=O)C(=O)N1 (stereo not given) | inactive | 
COc1ccc(/C=C/S(=O)(=O)NC(=O)c2ccc(C)cc2Cl)cc1 |  | 106 µM (active)
Cc1ccc(N)cc1O | inactive | 
On1ccccc1=S | inactive | 
CCOC(=O)CC(CC(=O)OCC)(OC(C)=O)C(=O)OCC | inactive | 
CCCCCCCCO | inactive | 
CCc1cc(SCc2sc(-c3ccc(C(F)(F)F)cc3)nc2CN2CCN(c3ccc(OC)cc3)CC2)ccc1OCC(=O)O |  | 54.5 µM (active)
Cc1[nH]cnc1C[C@H]1CCc2c(C)c3ccccc3n2C1=O |  | 92.8 µM (active)
C1N2CN3CN1CN(C2)C3 | inactive | 
COc1cccc(-c2ccc(/C=C\CN3CCCCCC3)cc2Cl)c1 |  | 48.9 µM (active)
CC[C@H]1CC[C@H](NCc2cc3c(cc2OC)[C@H]2C[C@H]2C(=O)N3C)[C@H](c2ccccc2)N1 | inactive | 
Nc1ccc(Nc2ccccc2)cc1 |  | 17.9 µM (active)
COc1ccc2sc(C(=O)Nc3nnn[nH]3)c(OC(C)C)c2c1 | inactive | 
Cn1c(=O)cc(Oc2ccc(F)cc2F)c2cnc(NCC(C)(C)O)nc21 | inactive | 
Cn1cnc([N+](=O)[O-])c1Sc1ncnc2nc[nH]c12 | inactive | 
CCOC(=O)c1ccc(C2CCC(NC[C@H](O)COc3ccc(O)c(NS(C)(=O)=O)c3)CC2)cc1 (stereo not given in full) |  | 40 µM (active)
CC[C@H](C)C(=O)O[C@H]1C[C@@H](C)C=C2C=C[C@H](C)[C@H](CC[C@@H]3C[C@@H](O)CC(=O)O3)[C@H]21 |  | 2.46 µM (active)
O=C(OC[C@H]1O[C@@H](OC(=O)c2cc(O)c(O)c(OC(=O)c3cc(O)c(O)c(O)c3)c2)[C@H](OC(=O)c2cc(O)c(O)c(OC(=O)c3cc(O)c(O)c(O)c3)c2)[C@@H](OC(=O)c2cc(O)c(O)c(OC(=O)c3cc(O)c(O)c(O)c3)c2)[C@@H]1OC(=O)c1cc(O)c(O)c(OC(=O)c2cc(O)c(O)c(O)c2)c1)c1cc(O)c(O)c(OC(=O)c2cc(O)c(O)c(O)c2)c1 | inactive | 
CCCCCCc1ccc(O)cc1O |  | 101 µM (active)

Structure (SMILES) | outcome | AC50
O=C(O)c1cc(N=Nc2ccc(S(=O)(=O)Nc3ccccn3)cc2)ccc1O | inactive | 
Cc1c(-c2cccnc2)c2ccccc2n1CCCCC(=O)O | inactive | 
CCn1nc(Cc2ccccc2)cc1C1CCN(C[C@H]2C[C@H](N(C)[C@@H](C(=O)O)C(C)C)C[C@@H]2c2cccc(F)c2)CC1 | inactive | 
NC(=O)NO | inactive | 
Nc1cccc(N)c1 |  | 48.3 µM (active)
CC(C)(O)c1coc(S(=O)(=O)NC(=O)Nc2c3c(cc4c2CCC4)CCC3)c1 | inactive | 
CCCCCCCCCCCCCCCO | inactive | 
CCOCCO | inactive | 
O=c1n(CC2CO2)c(=O)n(CC2CO2)c(=O)n1CC1CO1 (stereo not given) |  | 17.8 µM (active)
CCOC(=O)COc1ccc2c(c1)CC(NCC(O)c1cccc(Cl)c1)CC2 (stereo not given) |  | 23.2 µM (active)
CC(=O)OC[C@H]1O[C@@](COC(C)=O)(O[C@H]2O[C@H](COC(C)=O)[C@@H](OC(C)=O)[C@H](OC(C)=O)[C@H]2OC(C)=O)[C@@H](OC(C)=O)[C@@H]1OC(C)=O | inactive | 
O=P(OC(CCl)CCl)(OC(CCl)CCl)OC(CCl)CCl |  | 43.4 µM (active)
CCCCC(CC)COC(=O)c1ccc(C(=O)OCC(CC)CCCC)cc1 (stereo not given) | inactive | 
CC1(C)C(=O)N(Br)C(=O)N1Br | inactive | 
O=C(NS(=O)(=O)/C=C/c1ccccc1)c1ccc(F)cc1Cl | inactive | 
CN(C)c1ccc(N=NS(=O)(=O)O)cc1 | inactive | 
Clc1nc(Cl)c(Cl)c(Cl)c1Cl |  | 41.2 µM (active)
CC(C)=CCCC(C)CCO (stereo not given) | inactive | 
CC(C)CCCCCCOC(=O)c1ccc(C(=O)OCCCCCCC(C)C)c(C(=O)OCCCCCCC(C)C)c1 | inactive | 
C1=CCCC=CCCC=CCC1 | inactive | 

From PubChem BioAssay (EPA / NIEHS)
